# Source: PubChem (several laboratories)
# A selection: hits, their analogues and other compounds. The true share with any hit is near 0.69%.
# MRP resist rev: reversal of MRP1-mediated doxorubicin resistance, primary screen, H69AR cells, doxorubicin co-treatment. H69AR cells + 2 uM doxorubicin, CellTiter-Glo, 72 h. differential viability (reversal), % at 10 µM. 85,000 tested, 0.04% active. AID 602, 2007;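 active = viability drop by adding the cancer drug above about 55%, with treated viability meeting a 40% cutoff, limit read from the data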;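 also: larger differential means the compound sensitizes cells more to doxorubicin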
# MRP1 act: H69AR viability gain despite doxorubicin, primary screen, MRP-1 activator project, H69AR cells, CellTiter-Glo; 140,000 tested, 0.61% active; AID 799, 2007; viability increase, % at 10 µM; viability rescue;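 active = viability gain under doxorubicin at or above a set limit, the compound median plus 3 SD, cut at about 4.7% in these data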;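 also: MRP-1 overexpressing cells given doxorubicin 25 µM after compound pretreatment; 18-22 h compound pretreatment then 72 h with doxorubicin before readout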
# Phagocytosis inh: inhibitors of macrophage phagocytosis, primary screen, imaging, J774A.1 cells, IgG beads; 110,000 tested, 0.07% active; AID 1029, 2008; inhibition, % at 5 µM; J774A.1 macrophage IgG-bead phagocytosis;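 active = inhibition above the mean of the plate negative controls plus 5 SD, cut at about 13% in these data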;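 also: phagocytic index as fraction of beads internalized from green versus red external bead signal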
# Numbers stand for hits; . = inactive; / = no result shown.
SMILES,MRP resist rev,MRP1 act,Phagocytosis inh
O=C(NC1CC1)C(=O)c1c(-c2ccccc2)[nH]c2ccccc12,/,.,/
O=C1N=C(c2ccccc2)S/C1=C\c1cccs1,.,6.7,.
CCN(CC)C(=O)C(=O)c1c(-c2ccccc2)[nH]c2ccccc12,/,23.1,.
O=C(COC(=O)C1CC(O)CN1S(=O)(=O)c1ccc(Cl)cc1)c1cccc(Cl)c1 (configuration not stated),/,.,.
Cc1ccc(S(=O)(=O)NCCC(=O)Nc2cccc(Cl)c2)cc1,/,.,.
CCn1c(CNC(=O)COc2ccc(C(C)C)cc2)nnc1SCC(=O)Nc1ccccc1F,/,.,.
Cc1ccc(C(=O)CCC(=O)Nc2ccc(Cl)c(S(=O)(=O)Nc3cccc(Cl)c3)c2)cc1,/,7.8,.
CCOC(=O)c1sc(NC(=O)c2cc(-c3ccccc3)nc3ccccc23)c(C#N)c1C,/,.,/
O=C1N=C(N2CCN(c3ccccc3)CC2)S/C1=C/c1cccs1,/,.,.
